Reference: PubChem BioAssay AID1159580 (chemical genetic matrix, 2015)
“And” between values parts separate entries of the source, which are not always exact repeats. Equal entries are not always repeated. Among all 5,500 compounds or so, about 2,000 (36%) were called active. Another 18% or so got no clear call; they are omitted. No stated cut-off is given here; in the data, active means normalized growth mostly below about 0.91 (no sharp cut-off); inconclusive means no clear call, values can overlap the other calls; inactive means mostly above about 0.92. This is one part of the list.

Assay: chemical genetic growth profiling, strain panel (AID 1159580);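 further: tested at 20 µM; growth read once vehicle control cultures reached saturation at 30 °C; 1 = growth at the plate median or of vehicle wells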
Conditions: S. cerevisiae deletion strains, growth OD

Measured: normalized growth

CO[C@]12C[C@@H](COC(=O)c3cncc(Br)c3)CN(C)[C@@H]1Cc1cn(C)c3cccc2c13
inactive: locus YAL013W, strain DEP1, stronger effect = lower value 1.01 | locus YAL021C, strain ccr4, stronger effect = lower value 0.973 | locus YAL026C, strain drs2, stronger effect = lower value 1 | locus YAL030W, strain snc1, stronger effect = lower value 1 | locus YBL061C, strain skt5, stronger effect = lower value 0.996 | locus YBR009C, strain hhf1, stronger effect = lower value 0.991 | locus YBR021W, strain FUR4, stronger effect = lower value 0.913 | locus YBR023C, strain chs3, stronger effect = lower value 0.979 | locus YBR171W, strain sec66, stronger effect = lower value 0.983 | locus YBR229C, strain ROT2, stronger effect = lower value 1 | locus YBR231C, strain swc5, stronger effect = lower value 0.951 | locus YBR279W, strain paf1, stronger effect = lower value 0.998 | locus YCL011C, strain gbp2, stronger effect = lower value 0.983 | locus YCL016C, strain dcc1, stronger effect = lower value 0.998 | locus YCL029C, strain bik1, stronger effect = lower value 1.02 | locus YCL069W, strain vba3, stronger effect = lower value 0.998 | locus YCR088W, strain abp1, stronger effect = lower value 1 | locus YDL005C, strain med2, stronger effect = lower value 0.979 | locus YDL035C, strain GPR1, stronger effect = lower value 0.99 | locus YDL040C, strain nat1, stronger effect = lower value 0.995 | locus YDL074C, strain BRE1, stronger effect = lower value 0.978 | locus YDL101C, strain DUN1, stronger effect = lower value 1.01 | locus YDL134C, strain PPH21, stronger effect = lower value 0.995 | locus YDL185W, strain tfp1, stronger effect = lower value 1 | locus YDL192W, strain arf1, stronger effect = lower value 1.01 | locus YDR001C, strain nth1, stronger effect = lower value 0.994 | locus YDR069C, strain doa4, stronger effect = lower value 0.966 | locus YDR101C, strain arx1, stronger effect = lower value 1 | locus YDR137W, strain rgp1, stronger effect = lower value 1.12 | locus YDR150W, strain NUM1, stronger effect = lower value 0.999 | locus YDR159W, strain sac3, stronger effect = lower value 1.01 | locus YDR162C, strain NBP2, stronger effect = lower value 1 | locus YDR195W, strain ref2 0.943 | locus YDR297W, strain sur2, stronger effect = lower value 0.987 | locus YDR318W, strain mcm21, stronger effect = lower value 1 | locus YDR334W, strain swr1, stronger effect = lower value 1 | locus YDR335W, strain msn5, stronger effect = lower value 0.986 | locus YDR388W, stronger effect = lower value 1 | locus YDR392W, strain spt3, stronger effect = lower value 0.93 | locus YDR502C, strain sam2, stronger effect = lower value 1 | locus YEL003W, strain gim4, stronger effect = lower value 0.988 | locus YEL037C, strain rad23, stronger effect = lower value 0.995 | locus YEL061C, strain CIN8 (second series), stronger effect = lower value 0.987 | locus YEL061C, strain CIN8, stronger effect = lower value 0.997 | locus YER015W, strain faa2, stronger effect = lower value 0.996 | locus YER016W, strain bim1, stronger effect = lower value 1 | locus YER110C, stronger effect = lower value 1.01 | locus YER111C, strain swi4, stronger effect = lower value 1.01 | locus YER155C, strain BEM2 (second series), stronger effect = lower value 0.912 | locus YER155C, strain BEM2, stronger effect = lower value 0.998 | locus YER167W, strain BCK2, stronger effect = lower value 1 | locus YFR010W, strain ubp6, stronger effect = lower value 0.99 | locus YGL078C, strain dbp3, stronger effect = lower value 1 | locus YGL086W, strain mad1, stronger effect = lower value 1 | locus YGL167C, strain pmr1, stronger effect = lower value 0.996 | locus YGL173C, strain kem1, stronger effect = lower value 0.989 | locus YGL227W, strain vid30, stronger effect = lower value 0.994 | locus YGL240W, strain doc1, stronger effect = lower value 0.95 | locus YGL248W, strain PDE1, stronger effect = lower value 1.01 | locus YGL253W, strain hxk2, stronger effect = lower value 0.998 | locus YGR078C, strain PAC10, stronger effect = lower value 0.974 | locus YGR135W, strain pre9, stronger effect = lower value 0.993 | locus YGR229C, strain SMI1, stronger effect = lower value 1 | locus YGR252W, strain gcn5, stronger effect = lower value 0.869 | locus YHR013C, strain ard1, stronger effect = lower value 1.02 | locus YHR027C, strain rpn1, stronger effect = lower value 0.988 | locus YHR030C, strain SLT2, stronger effect = lower value 1.01 and 0.979 | locus YHR079C, strain IRE1 (second series), stronger effect = lower value 1.01 | locus YHR079C, strain IRE1, stronger effect = lower value 0.957 | locus YHR094C, strain hxt1, stronger effect = lower value 1 | locus YHR129C, strain ARP1, stronger effect = lower value 1.02 | locus YHR142W, strain chs7, stronger effect = lower value 1.01 | locus YHR200W, strain rpn10, stronger effect = lower value 1 | locus YIL066C, strain RNR3, stronger effect = lower value 1 | locus YIL073C, strain SPO22, stronger effect = lower value 1 | locus YIL125W, strain kgd1, stronger effect = lower value 1.01 | locus YIR030C, strain dcg1, stronger effect = lower value 1.01 | locus YJL092W, strain hpr5, stronger effect = lower value 1 | locus YJL095W, strain BCK1 (second series), stronger effect = lower value 1 | locus YJL095W, strain BCK1, stronger effect = lower value 0.996 and 0.967 | locus YJL115W, strain asf1, stronger effect = lower value 0.991 | locus YJL129C, strain trk1, stronger effect = lower value 0.982 | locus YJL134W, strain LCB3, stronger effect = lower value 1 | locus YJL154C, strain vps35, stronger effect = lower value 0.981 | locus YJL164C, strain tpk1, stronger effect = lower value 0.997 | locus YJL166W, strain qcr8, stronger effect = lower value 0.972 | locus YJL168C, strain set2, stronger effect = lower value 1 | locus YJL187C, strain SWE1 (second series), stronger effect = lower value 1.01 | locus YJL187C, strain SWE1, stronger effect = lower value 0.996 | locus YJR043C, strain POL32, stronger effect = lower value 1.01 | locus YJR066W, strain TOR1, stronger effect = lower value 0.897
